Measured values: PubChem BioAssay AID1034 (Columbia University Molecular Screening Center, 2008)
Some of the results follow.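 The calls were made as follows: active = activation above 30% in triplicate retests at 2 µM, then confirmed by visual review of the well images; inactive = the rest.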

Test: potentiators of TNFa-induced VCAM1 expression, confirmation, imaging, HUVEC, triplicate retest (AID 1034);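 also: scaled per plate between unstimulated and TNFa-stimulated DMSO control wells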
Settings: HUVEC TNFa-stimulated VCAM-1 immunofluorescence imaging; at 2 µM; hits give high values

activation, inactive:
O=C(Nc1ccncc1)c1c(F)cccc1F -14.6%
COc1ccc(OC)c(N=Cc2c(O)[nH]c3ccccc23)c1 -13.9%
CC1(C)CC(=O)C=C(N2CCCC2)C1 -17.7%
CCCCN(C)C(=O)C1CCN(Cc2ccccn2)CC1 -13%
COc1ccc(/C=N/Nc2nc3ccccc3o2)cc1OC -3.9%
CCOc1ccc(N=C2NC(=O)S/C2=C\c2ccc(O)cc2)cc1 -20.4%
CC1=NN(C(C)C)C(=O)C1 -8.4%
CCN(CC(=O)Nc1ccc2c(c1)OCCO2)Cc1cc(=O)oc2cc(C)c(C)cc12 -6.7%
Cc1cccc2cc(CN(Cc3ccc4c(c3)OCO4)Cc3nnnn3C3CCCC3)c(=O)[nH]c12 4.1%
CCOc1cc(-c2cc(-c3ccc(OC)cc3)nc(N)c2C#N)ccc1O -5.2%
COCCNS(=O)(=O)c1cc(Br)ccc1OC -14.1%
CCCOc1cc(C)c(S(=O)(=O)n2nnc3ccccc32)cc1C -4.7%
CC(=O)c1cnn(-c2cc(Oc3ccc(F)cc3)ncn2)c1C -14.8%
